Efflux pump inh – inhibitors of Candida efflux pumps in yeast, primary screen, S. cerevisiae, Nile Red, multiplex; hit rate 0.44% among 330,000; inhibition, % at 10 µM; AID 485275, 2010; S. cerevisiae Candida pump triplex;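 active means plate passing quality check with inhibition over a set limit, or well fluorescence over plate mean plus 4 SD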;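 further: Nile Red retained in pooled yeast measured as flow cytometry median fluorescence; 0% = buffer negative control and 100% = Enniatin B positive control; higher means more Nile Red kept so more efflux inhibition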
V-ATPase pHluor – regulators of yeast V-ATPase proton pumping, primary screen, pHLuorin cytosolic pH fluorescence. S. cerevisiae. response, % at 10 µM. hit rate 0.37% among 350,000; in the data active means response mostly above about 7.3%, no sharp cut-off; inactive means mostly below about 5.4%; further: actives read high
NSD2 HMT inh – NSD2 histone methyltransferase inhibitors, primary screen, biochemical, AlphaScreen, single concentration, set 2; Histone-lysine N-methyltransferase NSD2 (Homo sapiens), O96028; NSD2 peptide methylation, 120 min; inhibition, % at 12.5 µM; hit rate 0.54% among 310,000; AID 743445, 2014; in the data active means inhibition above about 50%
GC-B act – human GC-B receptor activators, primary screen, HEK293 GC-B cells, cGMP TR-FRET, EC30 CNP; activation, % at 10 µM; AID 1920062, 2024; hit rate 0.11% among 370,000; 0% at EC30 CNP, 100% saturating CNP; Atrial natriuretic peptide receptor 2 (Homo sapiens), P20594;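 active means activation at 10 µM reaching about 35% in either raw or pattern-adjusted values, limit read from the data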
Rce1 inhib – yeast Rce1p protease inhibitors, primary screen, biochemical, fluorescence, cell-free homogeneous. AID 2563, 2010. hit rate 0.27% among 290,000. calls only. yeast membranes, quenched prenylated peptide cleavage fluorescence;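 active means fall in fluorescence gain of 50% or more versus controls, with final raw signal at or below 3038400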;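 further: plate controls were neutral control wells for no effect and wells lacking membranes for full effect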
Target sequence (Q03530 whole entry, looked up): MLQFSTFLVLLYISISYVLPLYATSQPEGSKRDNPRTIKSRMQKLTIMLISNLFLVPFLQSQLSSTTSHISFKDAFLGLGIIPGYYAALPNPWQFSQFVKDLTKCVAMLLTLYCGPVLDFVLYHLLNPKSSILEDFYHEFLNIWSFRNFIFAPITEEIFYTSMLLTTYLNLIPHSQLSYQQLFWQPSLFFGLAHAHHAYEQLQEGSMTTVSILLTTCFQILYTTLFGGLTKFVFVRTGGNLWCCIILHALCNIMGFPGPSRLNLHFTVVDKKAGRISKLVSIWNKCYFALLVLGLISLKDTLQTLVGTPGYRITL
GC-A act – GC-A stimulated cGMP production enhancers – HEK293 GC-A cells, cGMP TR-FRET, EC30 ANP, primary screen; Atrial natriuretic peptide receptor 1 (Homo sapiens), P16066; 0% at EC30 ANP, 100% saturating ANP; activation, % at 10 µM; hit rate 0.14% among 370,000; AID 1671463, 2021; in the data active means activation above about 40%
Yeast cmpd fluor – compound fluorescence in yeast efflux pump counter-screen; shares compounds with Efflux pump inh; S. cerevisiae AD/pABC3, flow cytometry; fluorescence ratio to DMSO, % at 10 µM; hit rate 4% among 1,700;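 active means fluorescence ratio to DMSO above its plate's cutoff, the plate mean ratio plus 5 SD, cut at about 210% in these data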;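 further: unstained yeast with no Nile Red so the signal is compound autofluorescence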
CaMdr1 efflux inh – inhibitors of Candida albicans Mdr1 efflux, confirmation, flow cytometry, singleplex, Cherry Pick1 set; inhibition, % at 10 µM; shares compounds with Efflux pump inh; AID 588518, 2011; S. cerevisiae AD/CaMDR1, Nile Red efflux; hit rate 1% among 1,700; in the data active means inhibition above about 26%;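 further: 0% = DMSO vehicle and 100% = reference inhibitor; higher means more Nile Red retained so more efflux inhibition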
CaCdr2 efflux inh – inhibitors of Candida albicans Cdr2 efflux pump, confirmation, S. cerevisiae AD/CaCDR2, flow cytometry, cherry pick 1, singleplex; shares compounds with Efflux pump inh; hit rate 4% among 1,700; Nile Red retention ratio vs DMSO, % at 10 µM; Nile Red retention; AID 588520, 2011; in the data active means Nile Red retention ratio vs DMSO above about 190%;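 further: higher ratio means more blocking of Cdr2 efflux of the dye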
CaCdr1 efflux inh – inhibitors of Candida albicans Cdr1 efflux pump, confirmation, S. cerevisiae AD/CaCDR1, flow cytometry, cherry pick 1, singleplex; AID 588522, 2011; shares compounds with Efflux pump inh; Nile Red efflux; inhibition, % at 10 µM; hit rate 1% among 1,700;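 active means inhibition above the screen-wide mean plus twice its standard deviation, cut at about 32% in these data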
An asterisk follows results filed as active; i = inactive; . = no result shown; + = active, no number. Sampled rows, rich in hits. Any-hit rate of the full collection: about 1.6%.

SMILES	Efflux pump inh	V-ATPase pHluor	NSD2 HMT inh	GC-B act	Rce1 inhib	GC-A act	Yeast cmpd fluor	CaMdr1 efflux inh	CaCdr2 efflux inh	CaCdr1 efflux inh
Cc1cc(C)cc(-n2ncc3c2CCCC3NC(=O)c2cc(C)[nH]n2)c1 (stereo not given)	0	-1	-1	-4	.	-3	106	0	98	0
O=[N+]([O-])c1ccc(Oc2cccc3cccnc23)c([N+](=O)[O-])c1	0.9*	-1	5	-10	i	-1	123	0	123	0
CC(C)CCNC(=O)CSc1nc2c(c(=O)[nH]1)CCC2	.	.	-1	-2	.	2	.	.	.	.
O=C(CO/N=C/c1cccc([N+](=O)[O-])c1)NC1CCCCC1	8.3*	2	1	2	i	-6	95	0	112	0
CC1(C)CC2(CC(c3ccc(F)cc3)c3ccc(O)cc3O2)NC(=S)N1 (stereo not given)	0	-4	-248	-6	i	8	.	.	.	.
COc1ccc(CC(=O)Nc2c3c(nn2C(C)(C)C)CS(=O)C3)cc1 (stereo not given)	1.8*	5	.	-2	i	4	114	0	100	0
COc1cc(NCCCCCCN)c2ncccc2c1OC	.	-1	.	1	.	1	.	.	.	.
CC(CNC(=O)c1ccc(C(C)(C)C)cc1)CN(C)C (stereo not given)	2.0*	1	2	4	i	0	100	0	96	0
O=C(C1CC1)N1CCc2cc(Br)c(S(=O)(=O)NCCCN3CCCCC3)cc21	.	.	9	-3	.	2	.	.	.	.
CCN(CC)CCCNC(=O)c1ccc2c(SCC(=O)O)c3c(nc2c1)CCC3	0	.	20	.	i	.	.	.	.	.
Cc1nn(-c2ccc([N+](=O)[O-])cc2)c2c1C(c1ccc(OC(F)F)cc1)N1C(=N2)C(=O)Nc2ccccc21 (stereo not given)	1.6*	-3	0	6	i	-1	116	1	133	0
COc1ccc(-n2c(Cc3cccn3C)nnc2SCC(=O)Nc2ccccc2F)cc1	0	2	.	-3	i	-5	85	0	91	0
COc1ccc(N=C(N)NC(=O)OCc2ccccc2)cc1	.	.	.	8	.	1	.	.	.	.
COc1cccc(NC(=O)c2cc([N+](=O)[O-])ccc2NCc2cccnc2)c1	0	-3	4	6	i	10	.	.	.	.
CCCCCCCCN1C(=O)[C@@H](CC(=O)N2CCCCC2)C[C@@]2(C(=O)OC)C1=C[C@H](C(C)C)O[C@@H]2C1CC1	.	.	.	-4	.	-2	.	.	.	.
N/C(=N\OC(=O)Cc1ccccc1)c1ccccc1Cl	0	-4	-1	9	i	4	91	0	105	0
Cc1ccc2c(c1)C1CS(=O)(=O)N(CCc3ccccc3)C(=O)N1C2 (stereo not given)	.	.	.	-5	.	-1	.	.	.	.
CCOc1ccc(Oc2c(Cl)c(Br)nn(Cc3cccc4ccccc34)c2=O)cc1	.	.	.	-7	.	25	.	.	.	.
COc1ccc2cc(C(C)C(=O)Nc3cccc(S(=O)(=O)N(C)C)c3)ccc2c1 (stereo not given)	3.2*	-1	-5	4	i	-3	100	0	94	0
COc1cccc(CCNS(=O)(=O)c2c(C)n[nH]c2C)c1	.	.	-3	6	.	2	.	.	.	.
CC(=O)N1[C@@H](CO)[C@@H](c2ccc(-c3cccc(F)c3)cc2)[C@@H]1CNCC1CCC1	.	.	.	0	.	-1	.	.	.	.
CCC(Cc1ccccc1)NC(=O)c1ccc2nc(N3CCOCC3)sc2c1 (stereo not given)	2.1*	1	.	5	i	0	108	0	104	0
COc1ccc(-n2c(Cc3cccn3C)nnc2SCC(=O)NCCc2ccccc2)cc1	6.7*	-3	5	-4	i	-1	103	0	98	0
CCOC(=O)/C(C#N)=C/C1=C(N2CCOCC2)C(C)(C)OCC1	0.9*	4	0	3	i	0	94	0	99	0
COc1ccc2[nH]c3c(C)c4ccncc4c(C)c3c2c1	2.8*	-1	.	-7	.	6	125	0	103	0
SMILES	Efflux pump inh	V-ATPase pHluor	NSD2 HMT inh	GC-B act	Rce1 inhib	GC-A act	Yeast cmpd fluor	CaMdr1 efflux inh	CaCdr2 efflux inh	CaCdr1 efflux inh
Cc1ncc(C(=O)O)c(C(=O)O)c1N	5.5*	-2	0	5	i	0	115	0	108	0
COC(=O)[C@]12C[C@H](CC(=O)N3CCN(C(=O)c4ccco4)CC3)C(=O)N(Cc3ccccc3)C1=C[C@H](COCc1ccccc1)O[C@@H]2C	.	.	.	3	.	1	.	.	.	.
COc1ccccc1CNC(=O)C(NC(=O)c1ccccc1)C(C)C (stereo not given)	0	2	-3	2	i	-5	.	.	.	.
Cc1ccc(-c2c[n+](Cc3cccc(Cl)c3)c3n2CCC3)cc1	0	0	1	5	i	2	107	0	107	0
O=S1(=O)c2ccc(Br)cc2OC[C@@H](c2ccccc2)N1Cc1cn(Cc2ccccc2)nn1	.	.	.	10	.	0	.	.	.	.
COc1ccc(CCOC(=O)c2ccc(N)c([N+](=O)[O-])c2)cc1	6.6*	-2	3	0	i	3	102	0	.	0
CC(C)NC(=O)Nc1cccc2c1O[C@H](CN(C)S(=O)(=O)c1ccc(F)cc1)[C@@H](C)CN([C@H](C)CO)C2=O	0	1	.	2	.	3	112	0	106	0
CC(=O)Nc1ccc(NC(=S)NC(=O)/C=C/c2ccco2)cc1	0	6	35	-1	i	-6	.	.	.	.
O=S1(=O)CC2c3ccccc3CN2CN1C1CCCC1 (stereo not given)	.	.	.	-5	.	-2	.	.	.	.
O=C(CSc1nc2ccccc2n1Cc1ccccc1Cl)NN=C/C(Br)=C/c1ccccc1	.	.	-2	10	.	0	.	.	.	.
CCN(CC)c1ccc(/C=N/NC(=S)NCc2ccccc2)cc1	0	1	2	-5	i	-2	.	.	.	.
O=C(O)/C=C/c1cn(-c2ccccc2)nc1-c1ccc(-c2ccc([N+](=O)[O-])cc2)o1	0.9*	-9	0	1	i	7	129	0	121	0

Compound activity (PubChem)
